Measurements: PubChem BioAssay AID1159580 (chemical genetic matrix, 2015)
Several values for one entry are separate records, joined by “and”; a condition that tells them apart may be missing. Equal entries are not always repeated. Screen size: about 5,500 compounds; about 2,000 (36%) were called active. Not shown: some 18% with an inconclusive outcome. Cut-off read from the data, not from the text of the source: active = normalized growth mostly below about 0.91 (no sharp cut-off); inconclusive = no clear call, values can overlap the other calls; inactive = mostly above about 0.92. Some of the results follow.

Assay: chemical genetic growth profiling, strain panel (AID 1159580);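 note: tested at 20 µM; growth read once vehicle control cultures reached saturation at 30 °C; 1 = growth at the plate median or of vehicle wells; lower values mean less growth of the strain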
Conditions: S. cerevisiae deletion strains, growth OD

Measured: normalized growth

CN(N=O)C(=O)N[C@@H]1[C@@H](O)[C@H](O)[C@@H](CO)O[C@@H]1O
inactive: locus YAL021C, strain ccr4, active compounds read low 1 | locus YAL026C, strain drs2, active compounds read low 0.991 | locus YAL030W, strain snc1, active compounds read low 0.988 | locus YBL061C, strain skt5, active compounds read low 1.01 | locus YBR009C, strain hhf1, active compounds read low 0.979 | locus YBR021W, strain FUR4, active compounds read low 1 | locus YBR023C, strain chs3, active compounds read low 0.999 | locus YBR171W, strain sec66, active compounds read low 1.01 | locus YBR229C, strain ROT2, active compounds read low 1 | locus YBR231C, strain swc5, active compounds read low 0.997 | locus YBR279W, strain paf1, active compounds read low 1.02 | locus YCL011C, strain gbp2, active compounds read low 1 | locus YCL016C, strain dcc1, active compounds read low 1.03 | locus YCL029C, strain bik1, active compounds read low 0.99 | locus YCL061C, strain MRC1, active compounds read low 1.02 | locus YCL069W, strain vba3, active compounds read low 0.974 | locus YCR088W, strain abp1, active compounds read low 0.973 | locus YDL005C, strain med2, active compounds read low 0.98 | locus YDL035C, strain GPR1, active compounds read low 1.03 | locus YDL040C, strain nat1, active compounds read low 0.999 | locus YDL074C, strain BRE1, active compounds read low 1.02 | locus YDL101C, strain DUN1, active compounds read low 1.01 | locus YDL134C, strain PPH21, active compounds read low 1.02 | locus YDL185W, strain tfp1, active compounds read low 1.02 | locus YDL192W, strain arf1, active compounds read low 1.01 | locus YDR001C, strain nth1, active compounds read low 0.978 | locus YDR069C, strain doa4, active compounds read low 0.986 | locus YDR101C, strain arx1, active compounds read low 0.979 | locus YDR137W, strain rgp1, active compounds read low 0.938 | locus YDR150W, strain NUM1, active compounds read low 1.01 | locus YDR159W, strain sac3, active compounds read low 0.945 | locus YDR162C, strain NBP2, active compounds read low 1.04 | locus YDR195W, strain ref2 0.988 | locus YDR297W, strain sur2, active compounds read low 0.998 | locus YDR318W, strain mcm21, active compounds read low 1.01 | locus YDR334W, strain swr1, active compounds read low 0.95 | locus YDR335W, strain msn5, active compounds read low 0.981 | locus YDR388W, active compounds read low 1.01 | locus YDR392W, strain spt3, active compounds read low 0.956 | locus YDR502C, strain sam2, active compounds read low 0.998 | locus YEL003W, strain gim4, active compounds read low 0.995 | locus YEL037C, strain rad23, active compounds read low 0.986 | locus YEL061C, strain CIN8 (second series), active compounds read low 0.971 | locus YEL061C, strain CIN8, active compounds read low 1.01 | locus YER015W, strain faa2, active compounds read low 1 | locus YER016W, strain bim1, active compounds read low 0.983 | locus YER110C, active compounds read low 1.01 | locus YER111C, strain swi4, active compounds read low 0.998 | locus YER155C, strain BEM2 (second series), active compounds read low 0.983 | locus YER155C, strain BEM2, active compounds read low 1 | locus YER167W, strain BCK2, active compounds read low 1.02 | locus YFR010W, strain ubp6, active compounds read low 0.954 | locus YGL078C, strain dbp3, active compounds read low 1 | locus YGL086W, strain mad1, active compounds read low 0.989 | locus YGL167C, strain pmr1, active compounds read low 0.993 | locus YGL173C, strain kem1, active compounds read low 1.01 | locus YGL227W, strain vid30, active compounds read low 1.01 | locus YGL240W, strain doc1, active compounds read low 0.985 | locus YGL248W, strain PDE1, active compounds read low 0.996 | locus YGL253W, strain hxk2, active compounds read low 0.982 | locus YGR078C, strain PAC10, active compounds read low 0.999 | locus YGR135W, strain pre9, active compounds read low 1.04 | locus YGR229C, strain SMI1, active compounds read low 1.01 | locus YGR252W, strain gcn5, active compounds read low 1.02 | locus YHR013C, strain ard1, active compounds read low 0.999 | locus YHR027C, strain rpn1, active compounds read low 0.99 | locus YHR030C, strain SLT2, active compounds read low 1 and 1.02 | locus YHR079C, strain IRE1 (second series), active compounds read low 1 | locus YHR079C, strain IRE1, active compounds read low 1.07 | locus YHR094C, strain hxt1, active compounds read low 1 | locus YHR129C, strain ARP1, active compounds read low 0.998 | locus YHR142W, strain chs7, active compounds read low 0.962 | locus YHR200W, strain rpn10, active compounds read low 1.01 | locus YIL066C, strain RNR3, active compounds read low 1.01 | locus YIL073C, strain SPO22, active compounds read low 1.14 | locus YIL125W, strain kgd1, active compounds read low 1 | locus YIR030C, strain dcg1, active compounds read low 1 | locus YJL092W, strain hpr5, active compounds read low 0.979 | locus YJL095W, strain BCK1 (second series), active compounds read low 1 | locus YJL095W, strain BCK1, active compounds read low 1.02 and 1 | locus YJL115W, strain asf1, active compounds read low 0.981 | locus YJL129C, strain trk1, active compounds read low 0.984 | locus YJL134W, strain LCB3, active compounds read low 1 | locus YJL154C, strain vps35, active compounds read low 0.998 | locus YJL164C, strain tpk1, active compounds read low 0.993 | locus YJL166W, strain qcr8, active compounds read low 1 | locus YJL168C, strain set2, active compounds read low 1.01
